# Data as given in PubChem BioAssay (Tox21).
# Several values for one entry are separate records, joined by “and”; a condition that tells them apart may be missing. Equal entries are not always repeated. Records with an inconclusive call do not appear. A call without a number means that no potency is given here. Some structures have more than one record in an assay (separate samples or runs), and their calls can disagree. Activity calls are given as the source filed them. Calls follow the shape of the dose curve; as a rule, active = well fitted cell-killing curve with a large enough effect in the repeat runs; inconclusive = weak or mixed curves, or effect the other way; inactive = no such curve, though single readings can be large or run the other way.
# Assay: qHTS assay for identifying genotoxic compounds that show differential cytotoxicity against isogenic chicken DT40 cell lines with known DNA damage response pathways - Rev3 mutant cell line (AID 743014); also: nearly all actives have a fitted effect of over 55% in size
# Details: chicken DT40 Rev3-/- viability, CellTiter-Glo, 40 h; series mostly up to 68.4 µM; activity, negative = cytotoxicity: at the top concentration
# Description: National Center for Advancing Translational Sciences [NCATS]
# NIH Chemical Genomics Center [NCGC]
# U.S. Environmental Protection Agency [EPA]
# National Institutes of Environmental Health Sciences [NIEHS]
# National Toxicology Program [NTP]
# U.S. Food and Drug Administration [FDA]
# DNA repair pathways play a critical role in cellular homeostasis by repairing DNA damage induced by endogenous processes and xenobiotics. Isogenic chicken DT40 cell lines deficient in different DNA repair pathways can be used to identify genotoxic compounds and aid in characterizing the nature of the DNA damage induced. Two DNA repair-deficient cell lines with disrupted genes, Rad54/Ku70 or Rev3, were used to screen the Tox21 10K compound library. Possible genotoxicity was based on the presence of a significant increase in cytotoxicity in one or more of the DNA repair-deficient cell lines compared to that observed in the parental DNA repair-proficient cell line. CellTiter Glo viability assay (Promega, Madison, WI) was used to measure cell viability in these cells after compound treatment. This assay includes the data from the Rev3 mutant cell line.
# Tox21 Assay Protocol Summary:
# 300 DT40 mutant cells in 5 uL/well were dispensed into white, solid-bottom 1536-well plates using a Multidrop Combi (ThermoFisher Scientific, Waltham, MA) dispenser. After the assay plates were incubated at 37 C/5% CO2 for approximately 0.5 hour, 23 nL of compounds dissolved in DMSO, positive controls or DMSO only was transferred into the assay plate by a pintool work station (Kalypsys, San Diego, CA). The assay plates were incubated at 37 C/5% CO2 for 40 hours. After 5 uL per well of CellTiter-Glo reagent was added into each well of the assay plates, the plates were incubated for 30 min at room temperature and the luminescence intensity of the plates was measured using a ViewLux (PerkinElmer, Shelton, CT) plate reader.
# Potency is read from the fitted curve at half-maximal effect.
SMILES,Potency,"activity, negative = cytotoxicity"
CCCCCCCCCCCCCCCC(=O)OC(C)C,inactive,–
CCCCCCCC=O,inactive,–
O=C1C(c2[nH]c3ccccc3c2O)=Nc2ccccc21,inactive,–
CCNc1cccc(C)c1,inactive,–
NCCN1CCNCC1,inactive,–
OC1C(O)C(O)C(O)C(O)C1O (stereo not given),inactive,–
N#Cc1ccccc1,inactive,–
C=CC(=O)OCCC(=O)O,inactive,–
CCCCCCC=O,inactive and 43.3 µM (active),–
CC(C)(Oc1ccc(CCNC(=O)c2ccc(Cl)cc2)cc1)C(=O)O,inactive,–
c1ccc(Oc2ccccc2)cc1,inactive,–
O=C1CCCC1,inactive,–
COc1ccc(CCC(C)=O)cc1,–,-17.3% (inactive)
O=S(=O)(O)c1ccc(N=Nc2c(O)ccc3cc(S(=O)(=O)O)ccc23)cc1,inactive,–
Cc1ccc(S(=O)(=O)N=C=O)cc1,inactive,–
CN1C(=O)CC[C@H]1c1cccnc1,–,-18% (inactive)
CC(C)CC(=O)CC(C)CC(C)C (stereo not given),inactive,–
CCOCCOCCOCCO,inactive,–
CC(CCO)CC(C)(C)C (stereo not given),inactive,–
COCCOC(=O)c1ccccc1C(=O)OCCOC,–,1.53% [at 95 µM] (inactive)

SMILES,Potency,"activity, negative = cytotoxicity"
COc1cc(OC)c(C(=O)CCCN2CCCC2)c(OC)c1,inactive and 21.7 µM (active),–
COc1ccc([N+](=O)[O-])cc1N,–,1.99% [at 95 µM] (inactive)
CSc1ccc(Cl)cc1,inactive,–
CN(C)CCOC(=O)COc1ccc(Cl)cc1,–,-9.35% (inactive)
CCCCCCCCCCCCCCCCO,inactive and 68.6 µM (active),–
CNC(=O)Oc1ccc2c(c1)[C@]1(C)CCN(C)[C@@H]1N2C,inactive and 48.6 µM (active),–
C[C@]12CCC(=O)C=C1CC[C@@H]1[C@@H]2[C@@H](O)C[C@@]2(C)[C@H]1CC[C@]2(O)C(=O)CO,inactive,–
CC(C)CCCCCCCOC(=O)CCCCC(=O)OCCCCCCCC(C)C,inactive and 38.6 µM (active),–
CN(C)c1ccc(O)c2c1C[C@H]1C[C@H]3[C@H](N(C)C)C(=O)C(C(N)=O)=C(O)[C@@]3(O)C(=O)C1=C2O,26.6 µM (active) and 18.8 µM (active) and 13.7 µM (active),–
C=CCc1ccc(OC)c(OC)c1,inactive,–
C[Si]1(C)O[Si](C)(C)O[Si](C)(C)O[Si](C)(C)O1,inactive,–
CC(=O)CCC=C(C)C,inactive,–
CC1(C)S[C@@H]2[C@H](NC(=O)COc3ccccc3)C(=O)N2[C@H]1C(=O)O,–,1.72% (inactive)
COc1ccc(OC)cc1,inactive,–
CCO[Si](CCC#N)(OCC)OCC,inactive,–
CNC(=S)N(C)C,inactive,–
CN(C)c1ccc(Cc2ccc(N(C)C)cc2)cc1,48.8 µM (active) and 27.3 µM (active),–
O=c1[nH]cnc2[nH]ncc12,inactive,–
CCNC(=S)NCC,inactive,–
CC(O)CC(C)(C)O (stereo not given),inactive,–
